Experiment [1] in a line: qHTS assay to identify small molecule antagonists of the constitutive androstane receptor (CAR) signaling pathway - cell viability counter screen (AID 1224837). Note: nearly all actives have a fitted effect of over 45% in size. The method in brief: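 Using CellTiter-Fluor, viability is scored in HepG2 cells stably carrying hCAR and a 2.2kb CYP2B6 reporter after 23 hr compound exposure across 15 concentrations, with CITCO present at 50 nM.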

Experiment [2] deals with Nuclear receptor subfamily 1 group I member 3 (Homo sapiens) (UniProt Q14994). Put plainly: qHTS assay to identify small molecule antagonists of the constitutive androstane receptor (CAR) signaling pathway (AID 1224838).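 Note: HepG2 cells stably expressing hCAR with CYP2B6 luciferase reporter stimulated by CITCO; nearly all actives have a fitted effect of over 40% in size.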 In short, it runs like this: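 Reporter luminescence was quantified after 24 h exposure of hCAR/CYP2B6-2.2kb double-stable HepG2 cells to compounds at 15 concentrations in the presence of 50 nM CITCO final.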

For experiment [3] the target is unchanged. Nature of the experiment: qHTS assay to identify small molecule agonists of the constitutive androstane receptor (CAR) signaling pathway (AID 1224839). Note: nearly all actives have a fitted effect of over 15% in size. Note: potency is the fitted concentration of half-maximal effect. The method in brief:
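Cells were plated and incubated 4 hrs, then dosed with compounds at 15 concentrations. PK11195 was added to 0.75 uM final. After 24 hrs at 37 C, luciferase luminescence was measured.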

The nature of experiment [4]: qHTS assay to identify small molecule antagonists of the estrogen related receptor signaling pathway with the pleiotropic PPARgamma coactivator (PGC) from Tox21 10K library - cell viability counter screen (AID 1224840; active = well fitted cell-killing curve with a large enough effect in the repeat runs, not every such curve was filed as active; note: nearly all actives have a fitted effect of over 40% in size). The method in brief:
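Here the PGC/ERR cells serve as a cytotoxicity control: they are exposed to compounds for 17.5 hours at 37 C, and live-cell signal is quantified using CellTiter-Fluor fluorescence.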

Experiment [5] in a line: qHTS assay to identify small molecule antagonists of the estrogen related receptor signaling pathway with the pleiotropic PPARgamma coactivator (PGC) from Tox21 10K library (AID 1224841; call rule not given here; note: actives are mostly falling curves and most rising ones were filed inactive; nearly all actives have a fitted effect of over 50% in size; note: potency is the fitted concentration of half-maximal effect). The method in brief:
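Each well held 2,000 PGC/ERR cells, pre-incubated six hours (37 C, 5% CO2). Test substances in DMSO were added by pin tool and left for 18 h at 37 C before luciferase detection by One-Glo.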

A short description of experiment [6]: qHTS assay to identify small molecule agonists of the estrogen related receptor signaling pathway with the pleiotropic PPARgamma coactivator (PGC) from Tox21 10K library (AID 1224842). Note: nearly all actives have a fitted effect of over 15% in size. In short, it runs like this: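 PGC/ERR reporter cell line, 2,000 cells per well, incubated 6 h at 37 C before 23 nL compound in DMSO was added. After 18 h at 37 C, One-Glo luminescence read following 30 min at room temperature.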

Experiment [7] addresses Thyrotropin receptor (Homo sapiens) (UniProt P16473). Put plainly: qHTS assay to identify small molecule agonists of the thyroid stimulating hormone receptor (TSHR) signaling pathway (AID 1224843; calls by dose curve; note: nearly all actives have a fitted effect of over 45% in size). The method in brief: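 TSHR-HEK293 cells in agonist mode, 30 min room-temperature step, then cAMP measured by competitive HTRF (cAMP-d2 with anti-cAMP cryptate) after 1 h at room temperature. Tested at 15 concentrations in triplicate.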

Experiment [8] can be described thus: qHTS assay to identify small molecule agonists of the hypoxia (HIF-1) signaling pathway - cell viability counter screen (AID 1224844; calls by dose curve; note: nearly all actives have a fitted effect of over 50% in size). The method in brief: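 Multiplexed with the HRE beta-lactamase assay, this viability read used CellTiter-Glo luminescence (30 min, RT) on HRE-bla ME-180 cells treated 17 hrs with compounds in 0.5% dialyzed FBS medium.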
A short description of experiment [9]: qHTS assay to identify small molecule agonists of the hypoxia (HIF-1) signaling pathway (AID 1224846; active = well fitted activation curve with a large enough effect in the signal ratio in the repeat runs, not every such curve was filed as active; the % refers to the signal ratio). The method in brief:
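Hypoxia-pathway activation was scored as increased beta-lactamase from an HRE-controlled reporter in ME-180 cells; plated at 2,000 cells per well with 0.5% dialyzed FBS, they were exposed 17 hrs to compounds and then given CCF4-AM.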

Experiment [10] is described as follows: qHTS assay to identify small molecule antagonists of the estrogen related receptor (ERR) signaling pathway from Tox21 library (AID 1224848). Note: nearly all actives have a fitted effect of over 50% in size. Note: potency is the fitted concentration of half-maximal effect. In short, it runs like this: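 ERR reporter cell line (from NTP) seeded 2,000 cells/well, rested 6 h at 37 C/5% CO2, then pin-dosed with compounds in DMSO. After 18 h at 37 C, ONE-Glo added; luminescence read after 30 min at room temperature.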

The nature of experiment [11]: qHTS RealTime-Glo MT Cell Viability Assay in HepG2 cells - 24 hour (AID 1224867). Note: nearly all actives have a fitted effect of over 50% in size. The method in brief:
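HepG2 cells (600/well) were dispensed with RealTime-Glo reagents, incubated 5 h at 37 °C, then treated with compounds in DMSO for up to 40 h. Nonlytic NanoLuc luminescence reflecting viable cells was read at each stated time point.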

Experiment [12] can be described thus: qHTS RealTime-Glo MT Cell Viability Assay in HEK293 cells - 32 hour (AID 1224868). Note: nearly all actives have a fitted effect of over 50% in size. Note: potency is the fitted concentration of half-maximal effect. The method in brief:
(§1)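 HEK293 cells seeded with NanoLuc/prosubstrate reagent, rested 5 h at 37 C, then dosed and kept at 37 C up to 40 h. Nonlytic real-time luminescence from viable cells read at 0, 8, 16, 24, 32 and 40 h.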

Experiment [13] is described as follows: A CellTox Green Cytotoxicity Assay to monitor cytotoxicity in HEK293 cells - 0 hour (AID 1224869). Note: nearly all actives have a fitted effect of over 50% in size. The method in brief:
(§2)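 Seeding of HEK293 cells together with cytotoxicity dye preceded a 5 h incubation at 37 C/5% CO2. Test compounds in DMSO were then added and fluorescence monitored across 40 h.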

A short description of experiment [14]: A CellTox Green Cytotoxicity Assay to monitor cytotoxicity in HEK293 cells - 40 hour (AID 1224871). Note: nearly all actives have a fitted effect of over 45% in size. The method in brief: as §2
Experiment [15] is described as follows: qHTS RealTime-Glo MT Cell Viability Assay in HEK293 cells - 16 hour (AID 1224872). The method in brief: as §1
A short description of experiment [16]: qHTS assay to identify small molecule agonists of H2AX (AID 1224845; active = well fitted activation curve with a large enough effect in the signal ratio in the repeat runs, not every such curve was filed as active; the % refers to the signal ratio). In short, it runs like this:
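Wild-type CHO-K1 cells, plated overnight, exposed 3hr at 37C to 15 concentrations (0.76% DMSO final). Lysed, then HTRF anti-pH2AX (S139) cryptate and anti-H2AX-d2 antibodies, 24 hr room temperature; 665/620 nm emission read.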

Experiment [17] is described as follows: qHTS assay to identify small molecule agonists of H2AX - cell viability counter screen (AID 1224847; calls by dose curve; note: top concentration of the series differs between compounds; nearly all actives have a fitted effect of over 30% in size). The method in brief: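 Cytotoxicity counter screen in wild-type CHO-K1 cells: a 3 hr compound treatment at 37C across 15 concentrations, followed by CellTiter-Glo luminescence to gauge viable cells.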
Experiment [18] can be described thus: qHTS RealTime-Glo MT Cell Viability Assay in HepG2 cells - 40 hour (AID 1224870). Note: nearly all actives have a fitted effect of over 50% in size. The method in brief: (§3)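 HepG2 cells (600/well) mixed with RealTime-Glo MT reagent, settled 5 h at 37 C/5% CO2 before compound addition. Nonlytic NanoLuc luminescence from viable-cell prosubstrate reduction read repeatedly during 40 h treatment at 37 C.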
Experiment [19] is described as follows: qHTS RealTime-Glo MT Cell Viability Assay in HepG2 cells - 8 hour (AID 1224873). Note: nearly all actives have a fitted effect of over 55% in size. In short, it runs like this: as §3
Experiment [20] in a line: qHTS assay to identify small molecule agonists of the estrogen related receptor (ERR) signaling pathway from Tox21 library (AID 1224849; calls by dose curve; note: nearly all actives have a fitted effect of over 15% in size). The conditions noted are these: ERR reporter cell line, ONE-Glo luciferase, 18 h; at 92.4 µM (top of the series). The method in brief: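 Six hours post-seeding at 37 C/5% CO2, ERR cells receive DMSO-solubilised compounds; after 18 h at 37 C, ONE-Glo reagent is applied and luminescence recorded.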

Where “and” joins values, the source holds several entries; their conditions need not be identical. Equal values may be shown once. Inconclusive results are not listed. More than one record can exist for a structure, and the calls need not agree. Calls of active or inactive are those of the source. Unless noted, calls come from the whole dose curve; as a rule, active = well fitted curve in the direction sought with a large enough effect in the repeat runs; inconclusive = weak or mixed curves; inactive = no such curve, though single readings can be large; an effect the other way counts as inactive or inconclusive.
% is set by controls: 0 for no effect and ±100 for the full control effect.

Sequence of Thyrotropin receptor (Homo sapiens) (P16473 whole entry, looked up): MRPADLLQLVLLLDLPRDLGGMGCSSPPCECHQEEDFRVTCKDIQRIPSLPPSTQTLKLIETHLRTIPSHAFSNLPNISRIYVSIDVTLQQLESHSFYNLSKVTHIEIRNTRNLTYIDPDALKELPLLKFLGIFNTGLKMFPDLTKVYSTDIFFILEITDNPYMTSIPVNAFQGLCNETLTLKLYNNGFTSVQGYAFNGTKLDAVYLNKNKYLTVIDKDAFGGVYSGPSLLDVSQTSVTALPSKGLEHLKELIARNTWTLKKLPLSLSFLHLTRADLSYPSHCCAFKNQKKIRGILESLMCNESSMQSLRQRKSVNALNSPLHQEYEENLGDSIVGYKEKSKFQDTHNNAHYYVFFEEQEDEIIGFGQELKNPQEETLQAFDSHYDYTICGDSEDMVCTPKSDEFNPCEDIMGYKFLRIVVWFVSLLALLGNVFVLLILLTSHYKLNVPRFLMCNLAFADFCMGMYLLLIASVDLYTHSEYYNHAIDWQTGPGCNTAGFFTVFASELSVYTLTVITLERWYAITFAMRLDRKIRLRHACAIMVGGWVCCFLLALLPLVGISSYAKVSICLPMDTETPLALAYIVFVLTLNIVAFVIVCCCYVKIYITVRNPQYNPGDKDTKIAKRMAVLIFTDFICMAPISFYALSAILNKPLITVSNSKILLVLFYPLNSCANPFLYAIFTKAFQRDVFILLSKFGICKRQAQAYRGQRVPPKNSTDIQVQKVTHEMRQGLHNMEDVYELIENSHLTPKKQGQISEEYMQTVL
Sequence of Nuclear receptor subfamily 1 group I member 3 (Homo sapiens) (Q14994 whole entry, looked up): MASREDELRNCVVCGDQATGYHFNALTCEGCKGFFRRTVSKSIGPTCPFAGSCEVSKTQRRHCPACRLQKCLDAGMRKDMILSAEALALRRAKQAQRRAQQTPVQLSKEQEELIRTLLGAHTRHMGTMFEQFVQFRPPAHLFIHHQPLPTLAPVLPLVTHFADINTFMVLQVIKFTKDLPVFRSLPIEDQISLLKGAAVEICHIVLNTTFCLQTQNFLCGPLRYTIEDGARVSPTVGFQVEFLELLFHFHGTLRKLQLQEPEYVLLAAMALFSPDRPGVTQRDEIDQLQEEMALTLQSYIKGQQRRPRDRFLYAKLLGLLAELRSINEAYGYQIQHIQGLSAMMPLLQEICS

With `Clc1cccc(Cl)c1Cl`, the Potency result in experiment [1], in [2], in experiment [3], in experiment [4], in experiment [5] and in experiment [7] was “inactive” throughout. For the same compound, the Potency entry in experiment [8], in [10], in experiment [12], in experiment [13] and in [14] was “inactive” throughout. In addition, the result in experiment [6], in experiment [9], in experiment [11] and in experiment [15] was inactive.

In the case of `CCC[CH2][Sn]([Cl])([Cl])[Cl]`, the Potency entry in experiment [1], in [2], in experiment [3], in [4], in [7] and in experiment [8] was “inactive” each time. Moreover, the Potency result in experiment [16], in experiment [17], in experiment [10], in experiment [12], in experiment [13] and in [14] was “inactive” throughout. Moreover, the Potency in [5] was 31.1 µM (active). Moreover, the outcome in [6], in experiment [9], in experiment [11], in experiment [18], in experiment [15] and in experiment [19] was inactive.

As to `CN(C)CCO`, the Potency entry in [1], in [2], in [3], in [4], in experiment [5] and in [7] was “inactive” each time. In addition, the Potency result in experiment [8], in [16], in experiment [17], in experiment [10], in experiment [12] and in experiment [13] was “inactive” in each case. In experiment [14], the Potency entry is “inactive”. The compound was classed as inactive in [6], in experiment [9], in experiment [11] and in [15].

For `CNC(=O)Oc1ccccc1OC(C)C`, the Potency entry in experiment [1], in [2], in experiment [3], in experiment [4], in experiment [5] and in experiment [7] was “inactive” each time. Also, the Potency entry in experiment [8], in experiment [16], in experiment [17], in [10], in [12] and in [13] was “inactive” each time. Moreover, the Potency result in [14] is “inactive”. Further, the outcome in experiment [6], in experiment [9], in experiment [11], in experiment [18] and in [15] was inactive.

For the compound `CCc1cccc(C)c1N(C(=O)CCl)C(C)COC` (configuration not stated), the Potency entry in [1], in experiment [2], in experiment [4], in [7], in experiment [8] and in experiment [17] was “inactive” each time. For the same compound, the Potency result in experiment [12], in [13] and in experiment [14] was “inactive” in each case. Also, the Potency was 25.7 µM (active) and 15.4 µM (active) in [3]; 45.8 µM (active) and 24.3 µM (active) in experiment [5]; 51.3 µM (active) and 54.5 µM (active) in experiment [10]. Also, the compound was classed as inactive in [6], in experiment [9], in experiment [11], in [18], in experiment [15] and in experiment [19].

For the compound `ClCc1cccnc1`, the Potency result in [1], in [2], in experiment [3], in [4], in [7] and in experiment [8] was “inactive” throughout. The Potency result in experiment [16], in experiment [17], in experiment [12], in experiment [13] and in experiment [14] was “inactive” in each case. For the same compound, the compound was classed as inactive in [9], in experiment [11], in [18], in experiment [15] and in experiment [19].

For `COC(=O)c1ccccc1C(=O)OC`, the Potency result in experiment [1], in [2], in experiment [3], in [4], in experiment [7] and in experiment [8] was “inactive” each time. For the same compound, the Potency entry in experiment [16], in experiment [10], in experiment [12], in experiment [13] and in experiment [14] was “inactive” in each case. In addition, the Potency in experiment [5] was 38.8 µM (active) and inactive. Also, the result in experiment [6], in [9], in experiment [11], in experiment [18] and in experiment [15] was inactive. In [20], the activity change, positive = activation was -0.694% (inactive) and 10.9% (active).

With `CC(C)(C)C(O)(CCc1ccc(Cl)cc1)Cn1cncn1` (configuration not stated), the Potency result in [1], in experiment [2], in experiment [3], in [4], in experiment [8] and in [16] was “inactive” each time. For the same compound, the Potency entry in [13] and in experiment [14] was “inactive” throughout. For the same compound, the Potency in experiment [5] is 55.1 µM (active); in experiment [10] it was 61.9 µM (active) and 61.1 µM (active); in experiment [12], 49.6 µM (active) and 49 µM (active). For the same compound, the outcome in [6], in experiment [9], in experiment [11], in experiment [18] and in [19] was inactive.

The values above are taken from PubChem BioAssay (Tox21).
